Bioassay records deposited in PubChem by University of Pittsburgh Molecular Library Screening Center.
HIV RNase H inh-1: inhibitors of HIV-1 reverse transcriptase RNase H | P04585 | RT-RNase H RNA/DNA duplex cleavage, fluorescence | inhibition, % at 10 µM | 1.9% of 65,000 active; in the data active = inhibition above about 50%
HIV RNase H inh-2: confirmation of HIV-1 reverse transcriptase RNase H inhibitors. shares compounds with HIV RNase H inh-1. Recombinant RT RNase H, fluorescent RNA/DNA duplex cleavage. inhibition, % at 10 µM. 39% of 1,000 active. AID 651; in the data active = inhibition above about 48%
Starred values were filed as active, the others as inactive. This excerpt belongs to a sample that is enriched for hits.

How did Cc1ccc(C)c(NC(=O)CSc2nnc(-c3ccccc3)n2N)c1 do in these assays?
HIV RNase H inh-1: 0

Results for O=C(O)c1ccccc1S(=O)(=O)Cc1ccccc1 ?
HIV RNase H inh-1: 71*; HIV RNase H inh-2: 15

Results for COc1ccc(N(CC(=O)NCc2cccs2)S(=O)(=O)c2c(C)n[nH]c2C)cc1 ?
HIV RNase H inh-1: -9

What do the screens show for `Cn1c(=O)oc2cc(S(=O)(=O)Nc3cccc4c3CCCC4)ccc21`?
HIV RNase H inh-1: -9

What do the screens show for `CC1CCC2(CC1)NC(=O)N(CC(=O)NC(=O)NC1CCCC1)C2=O` (centres undefined)?
HIV RNase H inh-1: 10

Results for CCCSc1nc(C)c(-c2csc(C(C#N)=C3CCCC3)n2)cc1C#N ?
HIV RNase H inh-1: 58*; HIV RNase H inh-2: 4

What do the screens show for `CC/C(=N\O)c1ccc(OC)c(OC)c1`?
HIV RNase H inh-1: -6

Results for NC(=O)c1oc2ccc(Cl)cc2c1NC(=O)CN1CCOCC1 ?
HIV RNase H inh-1: -9

Results for Cc1noc(C)c1C(=O)Nc1sc2c(c1C(N)=O)CCCCC2 ?
HIV RNase H inh-1: 32

What do the screens show for `O=C(NCc1cccs1)c1cc(-c2cccs2)on1`?
HIV RNase H inh-1: -9

How did c1csc(-c2nn3c(C4COc5ccccc5O4)nnc3s2)c1 (centres undefined) do in these assays?
HIV RNase H inh-1: 91*; HIV RNase H inh-2: 62*

What do the screens show for `COc1ccc(CCn2c(SCC(=O)Nc3cc(C)on3)nc3ccccc3c2=O)cc1OC`?
HIV RNase H inh-1: 0

What do the screens show for `Cn1cc(S(=O)(=O)Cc2ccc(F)cc2)c2ccccc21`?
HIV RNase H inh-1: -12

Results for COc1cccc(-c2nc(CS(=O)CC(=O)NCc3ccccc3)c(C)o2)c1 (centres undefined) ?
HIV RNase H inh-1: -6

What do the screens show for `Cc1nn(-c2ccccc2)c2[nH]c(=O)c(CNCc3ccc4c(c3)OCO4)cc12`?
HIV RNase H inh-1: -20

How did Cc1ccc(NC(=O)CSC2=C(C#N)C(c3ccco3)C3=C(CCCC3=O)N2)cc1 (centres undefined) do in these assays?
HIV RNase H inh-1: 9

Results for Cc1nc2sc(C(c3ccc(F)cc3)N3CCN(C(=O)c4ccco4)CC3)c(O)n2n1 (centres undefined) ?
HIV RNase H inh-1: -30

Results for CCSc1nnc(NC(=O)C2Cc3ccccc3CN2C(=O)c2ccco2)s1 (centres undefined) ?
HIV RNase H inh-1: 53*; HIV RNase H inh-2: inconclusive

What do the screens show for `COC(=O)CSc1nnc(-c2ccccc2OC)o1`?
HIV RNase H inh-1: -4

Results for CC1CC(C)CN(C(=O)CSc2nnc(-c3ccc(F)cc3)o2)C1 (centres undefined) ?
HIV RNase H inh-1: 82*; HIV RNase H inh-2: -5

Results for Cc1nn(-c2ccccc2)c2[nH]c(=O)c(CNCCN3CCOCC3)cc12 ?
HIV RNase H inh-1: -19

How did COc1ccc(OC)c(S(=O)(=O)N2CCCc3ccccc32)c1 do in these assays?
HIV RNase H inh-1: -45

How did COc1ccc(S(=O)(=O)Nc2c(C)ccc3nsnc23)cc1OC do in these assays?
HIV RNase H inh-1: -32

Results for Cc1cccc(OCCSc2cc(C)nc(N)n2)c1 ?
HIV RNase H inh-1: -43

What do the screens show for `COc1ccc(OC)c(NC(=O)Cn2cccc2)c1`?
HIV RNase H inh-1: -1

What do the screens show for `COC(=O)c1ccc(COc2ncnc3c(Cl)cc(Cl)cc23)o1`?
HIV RNase H inh-1: -40

What do the screens show for `CC1CCC(C(C)C)C(OC(=O)CSc2n[nH]c(=O)[nH]c2=O)C1` (centres undefined)?
HIV RNase H inh-1: 0

How did CCOC(=O)c1c(C)[nH]c(C(=O)OCC(=O)N2c3ccccc3CC2C)c1C (centres undefined) do in these assays?
HIV RNase H inh-1: -4

How did COc1ccc(-n2ncc3c(N4CCCCC4)ncnc32)cc1 do in these assays?
HIV RNase H inh-1: -12

How did O=C(NC1=NC2CCCCC2N1)c1ccccc1 (centres undefined) do in these assays?
HIV RNase H inh-1: -10

How did Cc1ccc(Cn2c(Sc3nccc(C)n3)nc3c2c(=O)[nH]c(=O)n3C)cc1 do in these assays?
HIV RNase H inh-1: -13

What do the screens show for `CCOC(=O)c1ccc2c(c1)nc(SC/C(O)=C(\C#N)c1nc3ccccc3[nH]1)n2CC`?
HIV RNase H inh-1: 33

How did Cc1cccc(N(C)c2cc(C)nc3nc(C)nn23)c1 do in these assays?
HIV RNase H inh-1: -17

Results for O=C(O)c1cc2ccccc2n1-c1ccccc1 ?
HIV RNase H inh-1: -10

What do the screens show for `O=C(CCN1C(=O)c2ccccc2C1=O)Nc1ccc(-c2cn3ccsc3n2)cc1`?
HIV RNase H inh-1: 13

What do the screens show for `CCCC(=O)Nc1ccc(-c2nc3cc(C)ccc3o2)cc1`?
HIV RNase H inh-1: 18

Results for Nn1c(SCC(=O)NC2CCCc3ccccc32)nnc1-c1cccs1 (centres undefined) ?
HIV RNase H inh-1: -25

Results for CCCCn1c(CN2C(=O)c3ccccc3C2=O)nc2ccccc2c1=O ?
HIV RNase H inh-1: 90*; HIV RNase H inh-2: 54*

What do the screens show for `COC(=O)C1=CNC=C(C(=O)OC)C1c1ccc(C(=O)OC)cc1`?
HIV RNase H inh-1: 0

What do the screens show for `CC1C(=NO)C(C)C(c2ccc(N(C)C)cc2)NC1c1ccc(N(C)C)cc1` (centres undefined)?
HIV RNase H inh-1: 28

Results for Cc1ccc(O)c(C(=O)c2cnc3c(c2)CN(CCC(C)C)C(=O)N3)c1 ?
HIV RNase H inh-1: 63*; HIV RNase H inh-2: inconclusive

How did CCN(CC)CCNC(=O)c1ccccn1 do in these assays?
HIV RNase H inh-1: -1

Results for Cc1ccc(-c2nnc3sc(C4COc5ccccc5O4)nn23)cc1 (centres undefined) ?
HIV RNase H inh-1: -12

Results for C=CCn1c(SCC(=O)NC(=O)NCc2ccco2)nc2sc(C)c(C)c2c1=O ?
HIV RNase H inh-1: 92*; HIV RNase H inh-2: 63*

What do the screens show for `C=CCN=C(NC#N)SCc1ccccc1Cl`?
HIV RNase H inh-1: -50

Results for COc1cccc(C2C(C#N)=C(N)Oc3c2oc(CO)cc3=O)c1OC (centres undefined) ?
HIV RNase H inh-1: -5

What do the screens show for `CC(CC1C(C#N)=C(N)SC(N)=C1C#N)c1ccccc1` (centres undefined)?
HIV RNase H inh-1: 38

What do the screens show for `Cc1ccccc1NC(=O)CSc1nc2c(c(-c3ccco3)c1C#N)CCCC2`?
HIV RNase H inh-1: 59*; HIV RNase H inh-2: 73*

What do the screens show for `O=C(Cc1cccs1)Nc1cccnc1`?
HIV RNase H inh-1: -4

How did CCOc1ccccc1N1CCN(c2nc3ccccc3nc2C(C#N)C(=O)OC)CC1 (centres undefined) do in these assays?
HIV RNase H inh-1: 6

How did CCCCCCNC(=O)c1c(N)n(/N=C/c2ccco2)c2nc3ccccc3nc12 do in these assays?
HIV RNase H inh-1: 71*; HIV RNase H inh-2: 88*

What do the screens show for `COc1ccc(C(=O)CSc2nnc(-c3ccc(C)cc3)o2)cc1`?
HIV RNase H inh-1: 26

Results for COC(=O)CCCCCC(CCC(=O)OC)NC(C)=O (centres undefined) ?
HIV RNase H inh-1: -11

What do the screens show for `C/C(N)=C(/C#N)C(=O)CSc1nnc(Nc2cccc(C)c2C)s1`?
HIV RNase H inh-1: 0

How did N#Cc1c(N)c(C#N)c(-c2ccc(O)cc2)c2c1CCCC2 do in these assays?
HIV RNase H inh-1: -25
